Screening results as filed in PubChem BioAssay.
Only a selection was taken, and hits are over-represented in it overall.
Methyltransferases = Primary Screen for Target Class Profiling of Small Molecule Inhibitors of Methyltransferases | AID 1745853, 2022 | 25,000 tested, 3.9% active | purified enzyme, MTase-Glo SAH luminescence; stronger effect = lower value | calls only at 40 µM; call rule not given here
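Each enzyme was assayed with SAM and its substrate. SAH formation detected by MTase-Glo luminescence; single-point 40 uM screen[…].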
Large screens that a line does not name were inactive; ! = repeats disagree.

Cn1c(=O)c2ccc(C(=O)NC3CCCCC3)cc2n2c(=O)n(CC(=O)c3cccc(Cl)c3)nc12	none
COc1ccc(Cl)cc1NC(=O)Cn1nc2n(Cc3ccccc3)c(=O)c3ccccc3n2c1=O	none
COc1cccc(C(=O)NCC2CCCN(Cc3ccccn3)C2)c1OC (stereo not given)	none
O=C1NC(=O)/C(=C/c2ccc(-c3ccc(F)cc3O)o2)S1	Methyltransferases active
COc1ccccc1CNC(=O)CNC(=O)C1(C)Cn2c(cc3ccccc32)C(=O)N1C (stereo not given)	none
CCOC(=O)C1CCN(c2nc3c(S(=O)(=O)c4ccccc4)nnn3c3ccccc23)CC1	none
O=C(CSc1nnc2n(Cc3ccccc3)c(=O)c3ccccc3n12)NCc1ccccc1	none
CN1C(=O)c2cc(C(=O)NCc3ccccc3F)nn2CC1(C)C(=O)NCc1ccccc1 (stereo not given)	none
CCCn1c(=O)c2ccccc2n2c(=O)n(Cc3ccc(F)cc3)nc12	none
CC(C)CCn1c(=O)c2ccc(C(=O)NC3CCCC3)cc2n2c(=O)n(CC(=O)c3ccccc3)nc12	none
Cn1cncc1CNC(=O)c1nc(-c2cccc(N3CCOCC3)c2)cc2c1ccn2C	none
COc1ccc(/C=C/C(=O)O[C@@H]2[C@@H](OC(C)=O)[C@@H](OC(C)=O)[C@H](O[C@H]3[C@@H]4C=CO[C@@H](O[C@@H]5O[C@H](CO)[C@@H](O)[C@H](O)[C@H]5O)[C@@H]4[C@@]4(CO)O[C@@H]34)O[C@H]2C)cc1O	Methyltransferases active
COc1ccc2cc3n(c2c1)CC(C)(C(=O)NC1CCCCC1)N(Cc1ccc2c(c1)OCO2)C3=O (stereo not given)	none
CCc1ccc(CNC(=O)C(C)n2ccc3cc(S(=O)(=O)N4CCCCC4)ccc32)cc1 (stereo not given)	none
O=C(Cn1c(=O)oc2cc(S(=O)(=O)N3CCCC3)ccc21)NCCc1ccc(Cl)cc1	none
c1ccc(Nc2cc3c(cn2)NCCN(Cc2ccccn2)C3)cc1	none
CCC(C(=O)NC(C)C)n1ccc2cc(S(=O)(=O)N3CCCCC3)ccc21 (stereo not given)	none
COc1ccc2cc3n(c2c1)CC(C)(C(=O)NC1CCCC1)N(Cc1ccccc1Cl)C3=O (stereo not given)	none
CC1(C(=O)NC2CCCCCC2)Cn2c(ccc2-c2ccco2)C(=O)N1Cc1ccccc1F (stereo not given)	none
CCC(O)C1CCN(C(=O)c2cnn3cc(CN(CC)CC)cnc23)CC1 (stereo not given)	none
c1cn2cc(-c3ccc4cn[nH]c4c3)nc(Nc3ccc(N4CCOCC4)cc3)c2n1	Methyltransferases active
Cc1c(Cl)cccc1NC(=O)Cn1c(=O)oc2cc(S(=O)(=O)N3CCCC3)ccc21	none
CC(C)CN1CC(COc2ccc3ccccc3c2)Oc2ccnc(-c3ccc(OCC(=O)O)cc3)c2C1=O (stereo not given)	none
C=C1C(=O)O[C@@H]2C/C(C)=C\C(=O)/C=C(\C)[C@@H](OC(=O)/C(C)=C\C)[C@H](O)[C@@H]12	none
COc1ccc2cc3n(c2c1)CC(C)(C(=O)NC1CCCCC1)N(CCCN1CCCCC1)C3=O (stereo not given)	none
COc1ccc(CCN2C(=O)c3cc4occc4n3CC2(C)C(=O)NC2CCCCC2C)cc1OC (stereo not given)	none
CC1CCC2(C)C(CC(O)C(O)C23CO3)C1(C)CCC1=CC(=O)OC1O (stereo not given)	none
Cc1ccc(-c2n[nH]n3c2nc(=O)c2ccc(C(=O)NC4CCC(C)CC4)cc23)cc1 (stereo not given)	none
COc1ccc(C(=O)NC[C@H]2Cn3ccnc3CO2)cc1	none
O=C(/C=C/c1ccccc1)OC[C@]12O[C@H]1[C@@H](O)[C@@H]1C=CO[C@@H](O[C@@H]3O[C@H](CO)[C@@H](O)[C@H](O)[C@H]3O)[C@@H]12	Methyltransferases active
O=C(CCc1nnc2n(Cc3ccc(Cl)cc3)c(=O)c3ccccc3n12)NCCN1CCCC1	Methyltransferases active
CCCN1C(=O)c2c(C(=O)NCc3cccc(C)c3)ncn2CC1(C)C(=O)NC1CCCC1 (stereo not given)	none
Cc1cc(C)c(S(=O)(=O)NCCc2n[nH]c(Cc3ccc(F)cc3)n2)cc1C	none
COc1cccc(CN2C(=O)c3cc4occc4n3CC2(C)C(=O)NC2CCCCCC2)c1OC (stereo not given)	none
O=C(CCc1nnc2n(Cc3ccc(F)cc3)c(=O)c3ccccc3n12)NCc1ccccc1Cl	none
C=C1C(=O)OC2C(OC(=O)C=C(C)C)C(C)=C3C(=O)C=C(C)C3C(O)C12 (stereo not given)	Methyltransferases active
COC(=O)c1ccc(NC(=O)N2Cc3c(sc4c3CCCC4)-n3cccc3C2c2cc(F)cc(F)c2)cc1 (stereo not given)	none
O=C(c1ccccc1)N1CC2(CCCN2Cc2cccnc2)Cc2ccccc21 (stereo not given)	none
Cc1ccc(Cn2c(=O)c3ccccc3n3c(CCC(=O)NCCC(C)C)nnc23)cc1	none
COc1cc(N2CCC(N3CCN(C)CC3)CC2)ccc1Nc1ncc(Cl)c(-c2c[nH]c3ccccc23)n1	Methyltransferases active
CN(C)[C@@H]1CCc2[nH]c3ccc(NC(=O)c4ccc(F)cc4)cc3c2C1	Methyltransferases active
CC1(C(=O)NCc2ccccc2)Cn2c(cc3ccccc32)C(=O)N1CCc1ccco1 (stereo not given)	none
CC1(C(=O)NC2CCCCCC2)Cn2nc(-c3ccco3)cc2C(=O)N1CCc1ccc(Cl)cc1 (stereo not given)	none
CC(C)c1ccc(NC(=O)CSc2nnc3[nH]c(=O)c(C(C)(C)C)nn23)cc1	none
CC1(C(=O)NC2CCCCCCC2)Cn2c(cc3sccc32)C(=O)N1Cc1ccccc1F (stereo not given)	none
CCCCNC(=O)c1cc2n(n1)CC(C)(C(=O)NCc1ccc(C)cc1)N(C)C2=O (stereo not given)	none
CCCn1c(=O)c2ccccc2n2c(SCC(=O)Nc3cc(Cl)ccc3C)nnc12	none
CCOC(=O)c1cc2n(n1)CC(C)(C(=O)NCCC(C)C)N(Cc1ccc(CC)cc1)C2=O (stereo not given)	none
Cn1cc(-c2cnn3c(N)c(Br)c(C4CCCNC4)nc23)cn1 (stereo not given)	Methyltransferases active
CC(C)OCCCNC(=O)C1c2c(n(C)c3ccccc23)SCC(=O)N1CCc1ccsc1 (stereo not given)	none
CCN1CCN(CCCNC(=O)c2cc3n(n2)CC(C)(C(=O)NCc2ccc(F)cc2)N(C)C3=O)CC1 (stereo not given)	none
COCCn1nnc2cc(S(=O)(=O)N(C)CC(=O)N3CCOCC3)ccc21	none
C=C1C(=O)OC2C1CCC1(C)C(O)CC=C(C)C21 (stereo not given)	Methyltransferases active
CCCNc1ccc2ncc(-c3ccc4[nH]ncc4c3)n2n1	Methyltransferases active
CCCCN1C(=O)CSc2c(c3ccccc3n2C)C1C(=O)NCCC(C)C (stereo not given)	none
CCN(CC)CCNC(=O)CCCc1nnc2n3nc(-c4ccccc4)nc3c3ccccc3n12	Methyltransferases active
Cc1ccc(CNC(=O)N2CCCC(CN3CCC(C)CC3)CC2)cc1 (stereo not given)	none
Cc1ccc2n1CCN(C(=O)Nc1ccccc1F)C2C(C)C (stereo not given)	none
O=C(CCc1nnc2n(CCc3ccccc3)c(=O)c3ccccc3n12)Nc1cccc(Cl)c1	none
